Rac1 wt modul – wildtype Rac1 GTP binding modulators, primary screen, biochemical, GST-Rac1 beads, flow cytometry, multiplex | fluorescent GTP binding; actives lie on both sides; 0 = cold GTP competed, 100 = untreated | GTP binding activity (% of control), % at 10 µM | 190,000 tested, 0.27% active | AID 757, 2007;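 active means GTP binding activity at least 20 points away from the 100% control level, either lower or higher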
HRas wt GTP – modulators of GTP binding to HRas wildtype, primary screen, biochemical, bead-based flow cytometry, multiplex; GTPase HRas (Homo sapiens), P01112; GST-Ras wt beads, Bodipy-FL-GTP binding; actives lie on both sides; 190,000 tested, 0.14% active; GTP binding activity, % at 10 µM; AID 759, 2007;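 active means GTP binding activity at least 20% away from the 100% baseline, either lowered as inhibitor or raised as activator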;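 further: 0% = unlabeled GTP competition control and 100% = no-compound control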
Target sequence (P01112 whole entry, looked up): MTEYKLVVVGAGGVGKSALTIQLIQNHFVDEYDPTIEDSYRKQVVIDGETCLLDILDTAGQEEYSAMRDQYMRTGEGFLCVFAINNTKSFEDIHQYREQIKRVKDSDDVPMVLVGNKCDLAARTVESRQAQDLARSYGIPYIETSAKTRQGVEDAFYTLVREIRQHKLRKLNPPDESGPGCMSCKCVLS
Rab7 wt modul – modulators of GTP binding to Rab7, primary screen, biochemical, wildtype, multiplex bead flow cytometry | 190,000 tested, 0.055% active | Rab7 GTPase wild type (dog), Bodipy-FL-GTP binding | AID 758, 2007 | GST-Rab7 beads, fluorescent GTP binding; actives lie on both sides; untreated = 100%, excess cold GTP = 0% | GTP binding activity (percent of control), % at 10 µM;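 active means fluorescent GTP binding to Rab7 beads changed by at least 20 points from the 100% baseline, either direction, mostly lower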;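 further: median green fluorescence of bound Bodipy-FL-GTP per Rab7 bead population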
Rab2 wt GTP – modulators of GTP binding to Rab2A wildtype, primary screen, biochemical, dog, bead-based flow cytometry, multiplex; Ras-related protein Rab-2A (Canis lupus familiaris), P61105; GST-Rab2 wt beads, Bodipy-GTP binding; GTP binding activity, % at 10 µM; 190,000 tested, 0.19% active; AID 760, 2007;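 active means GTP binding activity at least 20 points away from 100%, either lowered or raised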;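 further: 0% = beads with excess unlabeled GTP and 100% = no-compound control corrected for plate trend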
Rac1 act GTP bind – GTP binding modulators of activated mutant Rac1, primary screen, biochemical, bead-based flow cytometry, multiplex, fluorescent GTP; GST-Rac1 activated beads; actives lie on both sides; 100% means binding = to untreated wells; percent activity (GTP binding), % at 10 µM; 190,000 tested, 0.11% active; AID 764, 2007;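 active means GTP binding at least 20 percentage points away from the 100% baseline, in either direction, so actives lie on both sides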
Cdc42 wt GTP – modulators of GTP binding to wildtype Cdc42, primary screen, biochemical, multiplex bead flow cytometry, Bodipy-GTP; AID 761, 2007; 190,000 tested, 0.2% active; percent activity (GTP binding), % at 10 µM; Cell division control protein 42 homolog (Homo sapiens), P60953; GST-Cdc42 beads; actives lie on both sides;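 active means percent activity GTP binding at least 20 points away from the 100% baseline, either down as inhibitor or up as activator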;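 further: median bead fluorescence of bound Bodipy-FL-GTP at 100 nM; 0% = excess unlabeled GTP control and 100% = no compound control; below 100% means less GTP binding so inhibitor and above means activator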
Target sequence (P60953 whole entry, looked up): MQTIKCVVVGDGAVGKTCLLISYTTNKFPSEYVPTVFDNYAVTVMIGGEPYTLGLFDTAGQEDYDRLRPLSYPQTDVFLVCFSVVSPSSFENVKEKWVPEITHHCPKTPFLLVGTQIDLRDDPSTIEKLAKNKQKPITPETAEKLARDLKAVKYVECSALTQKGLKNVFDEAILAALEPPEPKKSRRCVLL
Active calls of the source: *; [ ] = remark or other dose. Only some compounds are listed: those with a hit (about 0.38% of all), similar ones and a draw of the others.

SMILES	Rac1 wt modul	HRas wt GTP	Rab7 wt modul	Rab2 wt GTP	Rac1 act GTP bind	Cdc42 wt GTP
Cc1ccc(S(=O)(=O)N(C)C)cc1NC(=O)COC(=O)c1ccc(Cl)cc1	144.0*[activator]	105.0	109.0	108.0	109.0	113.0
COc1ccc(-c2csc(C3=C(O)CN(C(C)C)C3=N)n2)cc1OC	73.0*	76.0*	97.0	76.0*	86.0	73.0*
O=C(NCCc1ccc(Cl)cc1)C1CCC(CNc2nc(=S)[nH]c3ccccc23)CC1 (stereo not drawn)	85.0	89.0	99.0	88.0	92.0	81.0
COc1cc(NS(=O)(=O)c2ccc(N)cc2)nc(OC)n1	102.0	101.0	97.0	99.0	102.0	106.0
COCCOC(=O)c1c(C)oc2ccc(OC(=O)c3ccc4c(c3)OCO4)cc12	75.0*	83.0	79.0*	76.0*	73.0*	77.0*
CCOC(=O)c1[nH]c2ccc(Br)cc2c1NC(=O)CCN1CCCC(C)(C)C1	107.0	102.0	100.0	99.0	101.0	104.0
COc1cc(C(=O)NCCOc2ccc(F)cc2)c(Br)c(OC)c1OC	98.0	98.0	93.0	97.0	94.0	98.0
COC(=O)c1c(N2C(=O)[C@H]3[C@@H](C2=O)[C@]2(C(=O)Nc4ccccc42)N2CCC[C@@H]32)sc(C)c1C	103.0	100.0	112.0	102.0	95.0	99.0
COCc1cc(C)nc(N/N=C/c2ccc(-c3ccc(C(=O)O)c(Cl)c3)o2)c1C#N	67.0*	78.0*	97.0	77.0*	86.0	73.0*
CC1CN(C(=O)c2cccc(S(=O)(=O)Nc3cc(Cl)ccc3Cl)c2)CC(C)O1 (stereo not drawn)	72.0*	81.0	96.0	78.0*	83.0	79.0*
CCn1c(=N)c(S(=O)(=O)c2ccccc2)cc2c(=O)n3ccccc3nc21	87.0	91.0	95.0	89.0	94.0	88.0
Nc1[nH]nc2ncc3cc4ccccc4nc3c12	68.0*	85.0	88.0	82.0	83.0	80.0
COc1ccc([N+](=O)[O-])cc1NC(=O)Cc1ccc(Cl)cc1	100.0	101.0	98.0	99.0	101.0	98.0
COc1ccc([N+](=O)[O-])cc1NC(=S)NC(NC(=O)Cc1ccc(OC)c(OC)c1)C(Cl)(Cl)Cl (stereo not drawn)	74.0*	57.0*	90.0	55.0*	79.0*	54.0*
Nc1c(S(=O)(=O)c2ccccc2)c2nc3ccccc3nc2n1/N=C/c1cccc(O)c1	88.0	73.0*	95.0	70.0*	87.0	74.0*
O=C(NCCc1c[nH]c2ccccc12)c1cccc(S(=O)(=O)Nc2ccccc2Cl)c1	80.0	83.0	88.0	79.0*	89.0	93.0
O=C(Oc1c(Br)cc(C(=S)N2CCOCC2)cc1Br)c1ccc(Cl)cc1	80.0	80.0	88.0	78.0*	77.0*	75.0*
C=CCNC(=O)c1cc2c(=O)n3cc(C)ccc3nc2nc1NCC1CCCO1 (stereo not drawn)	82.0	69.0*	65.0*	78.0*	82.0	89.0
O=C1CCCN1CCCNC(=S)Nc1ccc(Cl)cc1Cl	104.0	100.0	97.0	97.0	99.0	101.0
COc1ccc(/C=C2/N=C(SCC(=O)Nc3cc(C)on3)N(c3ccccc3)C2=O)cc1	77.0*	81.0	95.0	82.0	91.0	85.0
S=C(NCCc1ccccc1)NC1CC1	123.0*[activator]	104.0	99.0	105.0	104.0	117.0
COc1ccc2nc(C)cc(SCC(=O)N/N=C/c3cccc4ccccc34)c2c1	98.0	98.0	97.0	98.0	97.0	98.0
N#CCc1c(C#N)c(N)nc(N2CCN(S(=O)(=O)c3ccccc3)CC2)c1C#N	95.0	93.0	97.0	94.0	94.0	95.0
Cc1c(Cl)cccc1NS(=O)(=O)c1ccc2c(c1)C1C=CCC1C(c1ccc(C(=O)O)cc1)N2 (stereo not drawn)	84.0	83.0	92.0	80.0	73.0*	78.0*
CC(C)COc1cccc(C(=O)NC(=S)Nc2cccc(NC(=O)c3ccccc3Cl)c2)c1	104.0	98.0	100.0	98.0	102.0	102.0
SMILES	Rac1 wt modul	HRas wt GTP	Rab7 wt modul	Rab2 wt GTP	Rac1 act GTP bind	Cdc42 wt GTP
CCCc1nc2c(=O)n(C)c(=O)nc-2n(C)n1	94.0	89.0	99.0	89.0	84.0	74.0*
COc1ccc(-c2csc(NC(=O)c3cccs3)c2C(=O)O)cc1OC	91.0	92.0	102.0	90.0	95.0	92.0
O=C(N/N=C/c1ccc(-c2ccccc2[N+](=O)[O-])o1)c1cncc(Br)c1	72.0*	84.0	89.0	83.0	89.0	89.0
COc1ccc(-c2noc(CCC(=O)N3CCN(c4cc(C)ccc4C)CC3)n2)cc1	82.0	82.0	85.0	78.0*	75.0*	80.0
Cc1ccc(-c2nnc3c4ccccc4c(C)nn23)cc1S(=O)(=O)N1CCN(CCO)CC1	88.0	85.0	86.0	79.0*	95.0	82.0
O=C(Nc1ccc(Cl)cc1Cl)N1CCN(c2ncccn2)CC1	97.0	94.0	94.0	95.0	94.0	95.0
CC(C)Sc1nc2sc3c(c2c2nnc(SCC(=O)NCc4ccco4)n12)CCCC3	97.0	99.0	96.0	97.0	96.0	98.0
CO/N=C/NC(=O)NOCc1ncc(C(F)(F)F)cc1Cl	123.0*[activator]	113.0	104.0	115.0	104.0	118.0
CCCCc1ccc(NC(=S)N2CCCC(C)C2)cc1 (stereo not drawn)	97.0	96.0	95.0	95.0	96.0	92.0
O=C(O)c1ccc(/C=N/NC(=O)c2cc(-c3ccc4c5c(cccc35)CC4)n[nH]2)cc1	76.0*	84.0	92.0	80.0	91.0	78.0*
NC(=O)N=Nc1c(O)[nH]c2c(Br)cc(Br)cc12	69.0*	78.0*	83.0	75.0*	87.0	75.0*
COc1ccc(CCn2c(C(C)C)nc3c(c(=O)c4ccccc4n3C)c2=O)cc1	91.0	85.0	96.0	77.0*	95.0	99.0
O=c1c2ccccc2nc2c3ccccc3cnn12	65.0*	77.0*	83.0	77.0*	83.0	78.0*
NS(=O)(=O)c1ccc(Nc2nc(-c3ccc(F)cc3)cs2)cc1	96.0	97.0	100.0	95.0	96.0	102.0
C=CCNC(=O)C1(c2ccccc2)CC1(Cl)Cl (stereo not drawn)	106.0	104.0	105.0	103.0	101.0	103.0
O=C(Oc1ccc(C(=S)N2CCOCC2)cc1Br)c1cc(Cl)ccc1Cl	99.0	98.0	98.0	96.0	95.0	97.0
O=C(/C=C/c1ccccc1)Nc1ccc(C(=O)N2CCCCC2)cc1	98.0	95.0	99.0	97.0	96.0	95.0
